Data taken from the supplement of paper PMC11732987, “Enantioselective OTUD7B fragment discovery through chemoproteomics screening and high-throughput optimisation” (Communications Chemistry, 2025).

Experiments:
Assay in all cases: log2 ratio of Biotin-Ahx-Ub-VS probe labelling (fragment/DMSO); higher = less target engagement (more negative = stronger competition), active = hit call of the paper (q ≤ 0.05, log2 ratio ≤ -1)
Conditions in all cases: compound concentration: 200 uM; treatment time: 3 h
USP34 = USP34 (UniProt Q70CQ2)
Chain of USP34 (Q70CQ2 whole entry, the tested form may be a part): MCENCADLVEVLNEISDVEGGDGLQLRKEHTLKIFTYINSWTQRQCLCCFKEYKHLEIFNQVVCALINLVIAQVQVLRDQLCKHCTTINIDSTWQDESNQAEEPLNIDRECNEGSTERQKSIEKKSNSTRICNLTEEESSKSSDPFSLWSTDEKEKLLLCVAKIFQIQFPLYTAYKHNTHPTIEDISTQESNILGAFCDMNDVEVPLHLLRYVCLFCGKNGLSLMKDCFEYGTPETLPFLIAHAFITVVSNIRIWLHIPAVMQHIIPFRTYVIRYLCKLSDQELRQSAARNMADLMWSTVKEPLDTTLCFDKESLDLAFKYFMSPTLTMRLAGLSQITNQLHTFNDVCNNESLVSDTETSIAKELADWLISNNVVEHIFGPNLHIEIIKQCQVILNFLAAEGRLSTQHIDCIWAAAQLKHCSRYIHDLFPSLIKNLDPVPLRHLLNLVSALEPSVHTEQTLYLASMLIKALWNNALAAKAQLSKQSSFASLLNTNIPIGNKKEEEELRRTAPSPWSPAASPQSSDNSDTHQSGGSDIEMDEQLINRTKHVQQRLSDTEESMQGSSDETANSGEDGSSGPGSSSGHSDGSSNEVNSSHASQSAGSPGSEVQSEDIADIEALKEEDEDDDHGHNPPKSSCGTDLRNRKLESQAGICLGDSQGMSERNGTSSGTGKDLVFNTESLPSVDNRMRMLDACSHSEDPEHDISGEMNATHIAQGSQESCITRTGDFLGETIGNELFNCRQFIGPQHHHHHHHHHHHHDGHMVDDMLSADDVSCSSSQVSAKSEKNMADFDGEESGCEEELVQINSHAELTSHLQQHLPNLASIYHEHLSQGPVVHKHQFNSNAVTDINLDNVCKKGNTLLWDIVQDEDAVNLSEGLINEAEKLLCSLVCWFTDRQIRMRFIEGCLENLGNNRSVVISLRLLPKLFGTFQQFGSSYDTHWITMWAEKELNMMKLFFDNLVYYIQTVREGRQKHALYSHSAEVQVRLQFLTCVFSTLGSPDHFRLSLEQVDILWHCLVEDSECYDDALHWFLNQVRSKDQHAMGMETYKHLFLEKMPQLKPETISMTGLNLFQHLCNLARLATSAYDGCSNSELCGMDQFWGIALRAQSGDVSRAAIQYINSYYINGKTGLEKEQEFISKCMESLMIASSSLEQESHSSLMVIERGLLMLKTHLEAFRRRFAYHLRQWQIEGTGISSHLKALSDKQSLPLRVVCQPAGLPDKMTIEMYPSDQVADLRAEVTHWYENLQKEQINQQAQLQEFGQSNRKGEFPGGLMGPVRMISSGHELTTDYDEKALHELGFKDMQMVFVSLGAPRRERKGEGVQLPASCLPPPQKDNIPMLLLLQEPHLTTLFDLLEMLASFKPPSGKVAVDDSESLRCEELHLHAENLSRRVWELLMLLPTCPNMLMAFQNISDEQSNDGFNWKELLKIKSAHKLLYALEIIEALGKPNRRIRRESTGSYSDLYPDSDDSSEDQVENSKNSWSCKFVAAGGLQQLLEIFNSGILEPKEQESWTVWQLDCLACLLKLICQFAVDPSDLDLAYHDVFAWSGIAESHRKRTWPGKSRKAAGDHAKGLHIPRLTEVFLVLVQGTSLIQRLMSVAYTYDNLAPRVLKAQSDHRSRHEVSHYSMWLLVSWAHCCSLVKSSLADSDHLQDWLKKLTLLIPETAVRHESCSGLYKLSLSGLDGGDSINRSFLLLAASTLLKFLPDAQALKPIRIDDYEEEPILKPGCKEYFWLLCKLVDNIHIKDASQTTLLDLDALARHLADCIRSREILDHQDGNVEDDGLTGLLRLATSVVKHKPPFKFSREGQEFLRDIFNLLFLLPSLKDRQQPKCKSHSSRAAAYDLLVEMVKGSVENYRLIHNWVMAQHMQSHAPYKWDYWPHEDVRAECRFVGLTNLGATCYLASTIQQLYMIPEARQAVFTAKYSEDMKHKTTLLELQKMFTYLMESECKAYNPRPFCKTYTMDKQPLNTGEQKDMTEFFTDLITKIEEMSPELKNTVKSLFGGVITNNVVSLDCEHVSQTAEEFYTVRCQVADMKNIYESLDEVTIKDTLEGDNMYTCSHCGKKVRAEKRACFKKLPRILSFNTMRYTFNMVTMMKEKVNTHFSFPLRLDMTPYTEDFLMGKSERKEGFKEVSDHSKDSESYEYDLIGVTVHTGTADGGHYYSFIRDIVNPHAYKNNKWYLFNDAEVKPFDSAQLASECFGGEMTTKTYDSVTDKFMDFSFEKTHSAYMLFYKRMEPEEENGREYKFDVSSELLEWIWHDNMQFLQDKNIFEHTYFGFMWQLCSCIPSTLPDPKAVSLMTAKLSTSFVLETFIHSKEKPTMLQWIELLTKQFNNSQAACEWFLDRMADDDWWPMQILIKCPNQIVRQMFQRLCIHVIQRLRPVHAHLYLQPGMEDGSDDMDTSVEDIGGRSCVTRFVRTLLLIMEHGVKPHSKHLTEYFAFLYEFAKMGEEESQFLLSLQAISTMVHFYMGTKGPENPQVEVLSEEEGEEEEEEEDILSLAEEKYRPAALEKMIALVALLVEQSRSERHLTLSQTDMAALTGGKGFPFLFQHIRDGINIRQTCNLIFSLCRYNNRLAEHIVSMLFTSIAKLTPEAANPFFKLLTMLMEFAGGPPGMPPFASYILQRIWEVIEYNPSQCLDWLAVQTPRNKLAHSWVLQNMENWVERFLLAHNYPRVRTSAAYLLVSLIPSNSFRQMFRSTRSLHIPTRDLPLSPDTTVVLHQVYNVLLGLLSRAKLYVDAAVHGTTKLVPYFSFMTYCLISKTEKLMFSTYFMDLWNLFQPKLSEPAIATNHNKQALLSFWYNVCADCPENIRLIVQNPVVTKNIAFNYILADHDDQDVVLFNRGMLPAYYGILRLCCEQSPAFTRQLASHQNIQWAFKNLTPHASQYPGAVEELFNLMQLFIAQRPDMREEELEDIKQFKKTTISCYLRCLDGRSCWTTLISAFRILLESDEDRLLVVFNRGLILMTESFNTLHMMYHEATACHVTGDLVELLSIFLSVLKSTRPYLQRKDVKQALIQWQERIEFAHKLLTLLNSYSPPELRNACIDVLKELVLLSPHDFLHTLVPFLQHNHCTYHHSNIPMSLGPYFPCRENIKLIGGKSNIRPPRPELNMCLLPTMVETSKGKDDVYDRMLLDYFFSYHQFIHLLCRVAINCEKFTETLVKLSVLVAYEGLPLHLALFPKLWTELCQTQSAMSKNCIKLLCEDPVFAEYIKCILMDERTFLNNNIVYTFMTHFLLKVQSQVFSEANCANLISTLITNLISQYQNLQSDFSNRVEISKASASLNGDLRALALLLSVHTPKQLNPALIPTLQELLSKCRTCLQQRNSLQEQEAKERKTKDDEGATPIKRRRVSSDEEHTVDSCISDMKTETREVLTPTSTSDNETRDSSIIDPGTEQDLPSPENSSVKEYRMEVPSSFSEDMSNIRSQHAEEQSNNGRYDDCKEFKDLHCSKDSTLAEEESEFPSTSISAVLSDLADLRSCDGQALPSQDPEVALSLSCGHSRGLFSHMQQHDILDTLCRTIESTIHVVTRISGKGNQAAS
Method in brief: (§1)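 HEK293T lysate, 495 µg per sample in Tris/CHAPS/IGEPAL buffer with protease inhibitors, was treated in triplicate with fragment at 200 µM or vehicle for 3 h and then with Biotin-Ahx-Ub-VS at 0.5 µM final for 1 h. Labelled DUBs were NeutrAvidin-enriched, digested with LysC and trypsin, and run by diaPASEF LC-MS/MS. Spectronaut label-free quantities were global-median-normalised, and values are average log2 fragment/vehicle ratios by unpaired t-test on proteins with ≥2 unique peptides.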

USP36 = target: T1, USP36 (UniProt Q9P275)
T1 sequence (whole entry): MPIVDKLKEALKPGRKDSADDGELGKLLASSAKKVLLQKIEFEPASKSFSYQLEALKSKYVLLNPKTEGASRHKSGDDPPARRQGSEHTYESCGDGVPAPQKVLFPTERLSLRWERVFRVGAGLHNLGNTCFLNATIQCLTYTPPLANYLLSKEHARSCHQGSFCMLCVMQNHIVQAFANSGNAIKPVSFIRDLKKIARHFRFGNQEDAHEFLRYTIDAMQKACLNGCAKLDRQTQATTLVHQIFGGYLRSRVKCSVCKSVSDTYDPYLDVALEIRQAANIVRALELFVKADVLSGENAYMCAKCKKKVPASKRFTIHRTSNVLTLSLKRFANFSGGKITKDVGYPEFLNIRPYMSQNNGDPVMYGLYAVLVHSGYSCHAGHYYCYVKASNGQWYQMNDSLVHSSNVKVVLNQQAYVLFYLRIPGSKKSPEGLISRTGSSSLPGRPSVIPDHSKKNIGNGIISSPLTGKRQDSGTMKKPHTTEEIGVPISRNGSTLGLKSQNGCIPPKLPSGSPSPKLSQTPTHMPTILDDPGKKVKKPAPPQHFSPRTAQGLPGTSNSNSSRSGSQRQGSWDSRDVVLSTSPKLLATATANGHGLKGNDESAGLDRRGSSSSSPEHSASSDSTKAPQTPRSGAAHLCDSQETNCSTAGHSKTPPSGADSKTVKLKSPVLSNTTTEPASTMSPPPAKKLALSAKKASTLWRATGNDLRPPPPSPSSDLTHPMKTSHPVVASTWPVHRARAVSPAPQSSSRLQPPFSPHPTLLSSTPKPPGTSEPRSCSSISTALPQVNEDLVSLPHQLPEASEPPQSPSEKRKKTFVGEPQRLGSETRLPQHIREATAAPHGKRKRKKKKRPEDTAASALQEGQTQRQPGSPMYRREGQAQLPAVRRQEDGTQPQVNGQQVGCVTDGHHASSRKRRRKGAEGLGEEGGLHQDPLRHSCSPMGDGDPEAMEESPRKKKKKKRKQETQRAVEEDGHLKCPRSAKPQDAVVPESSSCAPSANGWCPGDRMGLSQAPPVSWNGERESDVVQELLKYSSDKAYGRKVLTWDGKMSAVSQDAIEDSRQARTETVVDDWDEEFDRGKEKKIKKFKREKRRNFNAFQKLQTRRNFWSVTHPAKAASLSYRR
Method in brief: as §1

USP38 = target: T2, USP38 (UniProt Q8NB14)
T2 sequence (whole entry): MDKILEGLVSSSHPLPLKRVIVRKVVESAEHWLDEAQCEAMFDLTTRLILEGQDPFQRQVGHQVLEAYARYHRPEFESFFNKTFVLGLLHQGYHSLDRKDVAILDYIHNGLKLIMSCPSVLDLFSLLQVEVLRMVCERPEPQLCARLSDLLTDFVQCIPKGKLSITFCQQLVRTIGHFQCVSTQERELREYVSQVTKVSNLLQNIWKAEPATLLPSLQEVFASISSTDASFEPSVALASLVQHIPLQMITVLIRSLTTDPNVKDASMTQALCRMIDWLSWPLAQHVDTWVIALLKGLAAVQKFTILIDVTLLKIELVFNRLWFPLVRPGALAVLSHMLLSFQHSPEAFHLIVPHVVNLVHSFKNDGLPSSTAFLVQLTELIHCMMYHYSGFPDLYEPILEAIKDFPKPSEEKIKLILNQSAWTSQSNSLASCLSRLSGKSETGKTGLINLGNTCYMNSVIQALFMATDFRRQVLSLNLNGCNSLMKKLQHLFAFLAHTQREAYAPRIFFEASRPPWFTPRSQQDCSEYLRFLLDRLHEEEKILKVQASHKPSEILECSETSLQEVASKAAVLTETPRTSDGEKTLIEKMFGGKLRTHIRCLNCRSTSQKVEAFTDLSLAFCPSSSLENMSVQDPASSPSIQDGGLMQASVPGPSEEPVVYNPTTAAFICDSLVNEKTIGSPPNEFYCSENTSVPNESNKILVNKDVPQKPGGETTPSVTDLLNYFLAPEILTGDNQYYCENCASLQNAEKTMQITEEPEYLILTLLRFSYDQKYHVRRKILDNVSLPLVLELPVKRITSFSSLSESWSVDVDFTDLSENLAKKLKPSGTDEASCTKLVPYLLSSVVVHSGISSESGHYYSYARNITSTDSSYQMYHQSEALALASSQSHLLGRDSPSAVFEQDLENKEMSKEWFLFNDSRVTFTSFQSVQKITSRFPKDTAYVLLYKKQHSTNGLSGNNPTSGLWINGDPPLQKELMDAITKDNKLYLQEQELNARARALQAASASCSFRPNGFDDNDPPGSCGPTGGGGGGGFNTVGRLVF
Method in brief: as §1

USP39 = target: T3, USP39 (UniProt Q53GS9)
T3 sequence (whole entry): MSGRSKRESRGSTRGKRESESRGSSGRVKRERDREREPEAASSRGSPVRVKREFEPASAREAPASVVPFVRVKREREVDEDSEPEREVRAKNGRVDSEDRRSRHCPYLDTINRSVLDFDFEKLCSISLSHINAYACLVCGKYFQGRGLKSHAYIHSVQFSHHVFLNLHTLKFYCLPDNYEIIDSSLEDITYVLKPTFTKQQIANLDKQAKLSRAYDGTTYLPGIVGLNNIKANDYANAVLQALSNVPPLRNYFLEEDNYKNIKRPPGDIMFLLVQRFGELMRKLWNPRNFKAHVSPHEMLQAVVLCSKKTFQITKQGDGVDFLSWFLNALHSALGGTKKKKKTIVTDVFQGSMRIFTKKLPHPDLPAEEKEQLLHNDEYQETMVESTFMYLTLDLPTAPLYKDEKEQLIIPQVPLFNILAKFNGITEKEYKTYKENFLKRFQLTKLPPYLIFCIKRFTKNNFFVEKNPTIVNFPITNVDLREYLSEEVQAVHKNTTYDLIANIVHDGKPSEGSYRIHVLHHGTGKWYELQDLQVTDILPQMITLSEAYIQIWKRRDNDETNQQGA
Method in brief: as §1

USP4 = target: T4, USP4 (UniProt Q13107)
T4 sequence (whole entry): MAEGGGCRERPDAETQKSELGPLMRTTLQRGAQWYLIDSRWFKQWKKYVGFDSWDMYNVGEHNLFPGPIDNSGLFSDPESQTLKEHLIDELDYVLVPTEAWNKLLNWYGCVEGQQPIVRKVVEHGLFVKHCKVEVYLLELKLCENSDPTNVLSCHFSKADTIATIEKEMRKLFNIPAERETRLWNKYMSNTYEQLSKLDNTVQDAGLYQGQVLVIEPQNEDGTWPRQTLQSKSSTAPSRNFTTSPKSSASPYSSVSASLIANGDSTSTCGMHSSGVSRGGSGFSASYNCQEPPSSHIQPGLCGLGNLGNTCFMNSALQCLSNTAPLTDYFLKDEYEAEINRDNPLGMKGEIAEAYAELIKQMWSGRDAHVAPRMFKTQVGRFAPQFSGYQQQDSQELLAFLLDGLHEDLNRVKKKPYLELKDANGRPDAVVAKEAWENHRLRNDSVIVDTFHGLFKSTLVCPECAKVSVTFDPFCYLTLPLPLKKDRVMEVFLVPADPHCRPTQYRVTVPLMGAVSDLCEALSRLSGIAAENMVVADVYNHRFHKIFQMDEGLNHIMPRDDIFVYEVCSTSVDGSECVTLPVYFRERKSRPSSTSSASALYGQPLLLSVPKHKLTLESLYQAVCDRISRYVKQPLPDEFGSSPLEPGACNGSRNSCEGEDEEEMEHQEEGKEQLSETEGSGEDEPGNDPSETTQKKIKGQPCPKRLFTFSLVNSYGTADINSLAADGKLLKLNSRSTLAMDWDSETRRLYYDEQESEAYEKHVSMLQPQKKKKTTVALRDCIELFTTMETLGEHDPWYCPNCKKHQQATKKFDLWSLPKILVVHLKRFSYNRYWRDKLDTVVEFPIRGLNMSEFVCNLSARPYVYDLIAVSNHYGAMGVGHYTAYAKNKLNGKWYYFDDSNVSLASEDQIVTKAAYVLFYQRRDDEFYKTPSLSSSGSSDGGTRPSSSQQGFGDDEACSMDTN
Method in brief: as §1

Measured: log2 ratio of Biotin-Ahx-Ub-VS probe labelling

COc1cc(Cl)c(C)cc1NC(=O)CCl
inactive: USP34 -0.327 | USP36 -0.122 | USP38 -0.241 | USP39 -0.366 | USP4 -0.423
